# According to PubChem BioAssay:
# The source made the active and inactive calls.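 How the source made its calls, unless noted: active means inhibition at or above 50% relative to wild type and mutant plate controls; inactive means inhibition below 50%.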
# Key:
# [1] = inhibitors of TNFa-induced NFkB p65 translocation, primary screen, imaging, HUVEC, MLSMR starter and 10KST1 sets (AID 438;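 active means inhibition above 20% together with a positive visual image hit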;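 further: compound added about 3h40 before a 20 min TNFalpha stimulation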;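 on inhibition: signal is the nuclear over cytoplasmic p65 intensity ratio per well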); details: HUVEC TNFa-induced p65 nuclear translocation; cell count: measured here: nuclei count (cytotoxicity indicator), at 2.08 µM unless noted; inhibition: at 2 µM, stronger effect = higher value unless noted
# [2] = inhibitors of mutant huntingtin aggregation, primary screen, imaging, exon1htt(103Q)mCFP cells, high-content imaging (AID 483;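 active means visual image review flags a hit and inhibition of aggregation exceeds 20%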;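 further: compound exposure lasted 3 days before fixation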;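 on nuclei count: percent of the per-plate median nuclei count of sample wells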); details: exon1htt(103Q)mCFP cell line, aggregate imaging, at 2 µM; inhibition of aggregation: stronger effect = higher value; nuclei count: measured here: cell count, toxicity
# [3] = inhibitors of E-selectin induction by TNFa, primary screen, imaging, HUVEC, immunofluorescence, MLSMR starter and 10KST1 sets (AID 487;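 active means visually confirmed hit in the image check and inhibition above 20%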;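 on inhibition: signal is fraction of cell area covered by stained E-selectin grains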;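 on nuclei count: 100% = median nuclei count of all wells on the same plate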); details: HUVEC TNFalpha-induced E-selectin immunofluorescence imaging, at 2 µM; inhibition: stronger effect = higher value; nuclei count: measured here: cell number, toxicity
# [4] = molecular target: Voltage-gated potassium channel subunit beta-2 (Rattus norvegicus) (UniProt P62483); assay: KvBeta enzyme negative modulators, primary screen, biochemical, NADPH fluorescence (AID 622;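 active means fluorescence slope higher than the sample average by over 3 SD, cut at about -0.22 in these data, passing the limit was not always enough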;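 further: slope of raw intensity against log time taken from 70 to 1610 s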); details: recombinant KvBeta, 4-cyanobenzaldehyde reduction, at 10 µM, stronger effect = higher value
# [5] = molecular target: Voltage-gated potassium channel subunit beta-2 (Rattus norvegicus) (UniProt P62483); assay: KvBeta positive modulators, primary screen, biochemical, NADPH fluorescence (AID 623;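 active means NADPH fluorescence slope more negative than the mean of all samples by about 3 SD, 99.7% confidence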;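 further: fluorescence intensity change per second fitted from 20 to 320 s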); details: Recombinant KvBeta, NADPH fluorescence decrease slope, 10 min; at 10 µM; stronger effect = lower value
# [6] = molecular target: Muscarinic acetylcholine receptor M4 (Homo sapiens) (UniProt P08173); assay: compounds altering M4/GIRK thallium flux, either direction, primary screen, M4 allosteric agonist project, cell-based, HEK293 M4/GIRK, BTC-AM (AID 625;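 active means fluorescence slope after compound addition differing from the mean of all tested samples at 99.7% confidence, mostly higher but some lower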;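 further: thallium influx through GIRK channels coupled to M4 in HEK293 cells with BTC-AM dye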); details: at 10 µM, actives lie on both sides
# [7] = inhibitors of Sendai virus-induced IRF3 signaling, primary screen, TLR/RLR signaling modifier project, cell-based, Sendai virus stimulus, luciferase, 10K MLSCN set (AID 602276;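 active means inhibition at or above 50% at 10 µM; inactive means inhibition below 50%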;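 further: firefly luciferase from ISG56 promoter only with Renilla not read in this screen; 0% = Sendai virus plus DMSO and 100% = medium plus DMSO without virus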); details: HEK293 RL24 IRF3 luciferase reporter, at 10 µM, stronger effect = higher value
# [8] = inhibitors of poly I:C-induced TLR3 signaling, primary screen, cell-based, poly I:C stimulus, luciferase, 10K MLSCN set (AID 602277;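 active means inhibition of the reporter signal at or above 50%; inactive means inhibition below 50%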); details: HEK293-TLR3 RL24 IRF3 luciferase reporter, at 10 µM, stronger effect = higher value
# [9] = inhibitors of Chlamydomonas gravitaxis, primary screen, whole organism, Chlamydomonas reinhardtii, WT vs cilia-less mutant, absorbance, 96-well (AID 463189); details: OD600 absorbance, 2 days, at 10 µM, stronger effect = higher value;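 further: 0% = wild type cc124 cells in DMSO and 100% = ciliumless bld1 mutant cells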
# Sequence of Voltage-gated potassium channel subunit beta-2 (Rattus norvegicus) (P62483 whole entry, looked up): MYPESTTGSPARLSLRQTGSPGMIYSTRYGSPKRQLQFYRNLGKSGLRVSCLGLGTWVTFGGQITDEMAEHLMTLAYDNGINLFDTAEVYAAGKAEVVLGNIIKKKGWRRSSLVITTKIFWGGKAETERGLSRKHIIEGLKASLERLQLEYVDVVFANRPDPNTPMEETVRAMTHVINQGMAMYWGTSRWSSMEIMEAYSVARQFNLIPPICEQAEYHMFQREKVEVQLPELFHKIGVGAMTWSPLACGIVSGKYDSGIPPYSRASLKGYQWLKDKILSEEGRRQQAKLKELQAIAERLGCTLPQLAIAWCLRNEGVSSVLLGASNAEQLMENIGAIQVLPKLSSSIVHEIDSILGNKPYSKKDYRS
# Sequence of Muscarinic acetylcholine receptor M4 (Homo sapiens) (P08173 whole entry, looked up): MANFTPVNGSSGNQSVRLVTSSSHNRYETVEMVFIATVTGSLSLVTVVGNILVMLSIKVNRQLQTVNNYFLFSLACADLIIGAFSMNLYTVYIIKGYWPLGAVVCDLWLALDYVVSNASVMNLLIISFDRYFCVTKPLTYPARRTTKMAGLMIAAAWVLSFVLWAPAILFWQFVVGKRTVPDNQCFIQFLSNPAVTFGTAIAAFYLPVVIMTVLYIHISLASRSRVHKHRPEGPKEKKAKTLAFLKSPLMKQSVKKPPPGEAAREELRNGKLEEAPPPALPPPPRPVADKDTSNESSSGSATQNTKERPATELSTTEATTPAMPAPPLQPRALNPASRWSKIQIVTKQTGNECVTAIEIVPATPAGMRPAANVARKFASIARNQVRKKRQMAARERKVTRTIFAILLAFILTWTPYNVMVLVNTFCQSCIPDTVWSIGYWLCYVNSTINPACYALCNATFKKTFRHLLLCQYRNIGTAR
smiles,measurement,setting,value
CCOC(=O)C(O)(c1ccc(N(CC)C(=O)OC)cc1)C(F)(F)F (centres undefined),cell count,[1],614
same,inhibition,[1],-6.1% (inactive)
same,inhibition of aggregation,[2],-9.5% (inactive)
same,nuclei count,[2],91.2%
same,inhibition,[3],-140% (inactive)
same,nuclei count,[3],111%
same,fluorescence slope,[4],-0.425 (inactive)
same,NADPH fluorescence slope,[5],-0.000455 (inactive)
same,fluorescence slope,[6],0.00401 (inactive)
same,inhibition,[7],13.7% (inactive)
same,inhibition,[8],13.7% (inactive)
OCC12COC3c4ccccc4C(OC1)N32 (centres undefined),cell count,[1],478
same,inhibition,[1],-7.1% (inactive)
same,inhibition of aggregation,[2],-0.1% (inactive)
same,nuclei count,[2],109%
same,inhibition,[3],-7.2% (inactive)
same,nuclei count,[3],112%
same,fluorescence slope,[4],-0.538 (inactive)
same,NADPH fluorescence slope,[5],-4.5e-06 (inactive)
same,fluorescence slope,[6],0.00589 (inactive)
same,inhibition,[7],5.14% (inactive)
same,inhibition,[8],12.6% (inactive)
O=C(c1ccc(CS(=O)(=O)c2ccccc2)o1)N1CCC2(CC1)OCCO2,cell count,[1],379
same,inhibition,[1],8% (inactive)
same,inhibition of aggregation,[2],-2% (inactive)
same,nuclei count,[2],97%
same,inhibition,[3],-80.2% (inactive)
same,nuclei count,[3],107%
same,fluorescence slope,[4],-0.523 (inactive)
same,NADPH fluorescence slope,[5],-0.000178 (inactive)
same,fluorescence slope,[6],0.00484 (inactive)
same,inhibition,[7],-15.4% (inactive)
same,inhibition,[8],-9.63% (inactive)
CC(=O)N1CC(=O)Nc2ccc(Cl)cc2C1c1ccc(F)cc1 (centres undefined),cell count,[1],416
same,inhibition,[1],20.8% (inactive)
same,inhibition of aggregation,[2],-6.1% (inactive)
same,nuclei count,[2],103%
same,inhibition,[3],-45.1% (inactive)
same,nuclei count,[3],105%
same,fluorescence slope,[4],-0.569 (inactive)
same,NADPH fluorescence slope,[5],-1.5e-05 (inactive)
same,fluorescence slope,[6],0.00574 (inactive)
same,inhibition,[7],-2.3% (inactive)
same,inhibition,[8],-0.788% (inactive)
Cc1cc(N2C(=O)C3CCCN3C2c2cccc(Cl)c2)no1 (centres undefined),cell count,[1],465
same,inhibition,[1],-3.9% (inactive)
same,inhibition of aggregation,[2],8.2% (inactive)
same,nuclei count,[2],97.3%
same,inhibition,[3],28.8% (inactive)
same,nuclei count,[3],91.4%
same,fluorescence slope,[4],-0.543 (inactive)
same,NADPH fluorescence slope,[5],-2.7e-05 (inactive)
same,fluorescence slope,[6],0.00553 (inactive)
same,inhibition,[7],13.2% (inactive)
same,inhibition,[8],22.3% (inactive)
CC[C@@H](CO)NC(=O)[C@@H]1C=C2c3cccc4[nH]cc(c34)C[C@H]2N(C)C1,inhibition,[9],-0.368% (inactive)
COc1ccccc1N1CCN(Cc2cccc(OC)c2O)CC1,cell count,[1],509
same,inhibition,[1],-6% (inactive)
same,inhibition of aggregation,[2],23.5% (inactive)
same,nuclei count,[2],95.4%
same,inhibition,[3],-10% (inactive)
same,nuclei count,[3],85.8%
same,fluorescence slope,[4],-0.58 (inactive)
same,NADPH fluorescence slope,[5],-0.000104 (inactive)
same,fluorescence slope,[6],0.0035 (inactive)
same,inhibition,[7],14.4% (inactive)
same,inhibition,[8],12.6% (inactive)
COc1ccc(C2NCc3ccc4c(c3-n3cccc32)OCO4)cc1O (centres undefined),cell count,[1],479
same,inhibition,[1],9.5% (inactive)
same,inhibition of aggregation,[2],-349% (inactive)
same,nuclei count,[2],0.8%
same,inhibition,[3],-140% (inactive)
same,nuclei count,[3],99%
same,fluorescence slope,[4],-0.458 (inactive)
same,NADPH fluorescence slope,[5],-4.4e-05 (inactive)
same,fluorescence slope,[6],0.00468 (inactive)
same,inhibition,[7],27.9% (inactive)
same,inhibition,[8],83% (active)
COc1cc(C2NCc3ccccc3-n3cccc32)ccc1O (centres undefined),cell count,[1],660
same,inhibition,[1],-19.1% (inactive)
same,inhibition of aggregation,[2],12.9% (inactive)
same,nuclei count,[2],123%
same,inhibition,[3],-128% (inactive)
same,nuclei count,[3],110%
same,fluorescence slope,[4],-0.487 (inactive)
same,NADPH fluorescence slope,[5],-3.3e-05 (inactive)
same,fluorescence slope,[6],0.00515 (inactive)
same,inhibition,[7],-1.03% (inactive)
same,inhibition,[8],-2.21% (inactive)
COc1ccc2c3c1O[C@H]1C(=O)CC[C@@]4(O)C(C2)N(CC2CC2)CCC314 (some centres undefined),inhibition,[9],3.52% (inactive)
C[N+](C)(C)CC#CCN1CCCC1=O,inhibition,[9],-6.29% (inactive)
CNCCc1ccc(O)c(O)c1,inhibition,[9],8.08% (inactive)
C=CCN1CCC23c4c5ccc(O)c4O[C@H]2C(=O)CC[C@@]3(O)C1C5 (some centres undefined),inhibition,[9],4.89% (inactive)
NCCc1c[nH]c2ccc(O)cc12,inhibition,[9],-4.38% (inactive)
CCS(=O)(=O)Nc1cccc(C(=C2CCCCC2)c2cnc[nH]2)c1,inhibition,[9],2.69% (inactive)
c1ccc(C2CC2)c(OCC2=NCCN2)c1,inhibition,[9],3.8% (inactive)
C=CCN1CC[C@]23c4c5ccc(O)c4O[C@H]2/C(=N/NC(=O)c2ccccc2)CC[C@@]3(O)[C@H]1C5,inhibition,[9],2.64% (inactive)
CCN(CC)c1ncnc2c1ncn2[C@@H]1O[C@H](COP(=O)(O)OP(=O)(O)C(Br)(Br)P(=O)(O)O)[C@@H](O)[C@H]1O,inhibition,[9],-12.6% (inactive)
CC1Cc2cc3c(cc2C(c2ccc(N)cc2)=NN1)OCO3 (centres undefined),inhibition,[9],0.595% (inactive)
C/C(O)=C(\C#N)C(=O)Nc1cc(Br)ccc1Br,inhibition,[9],2.1% (inactive)
C[C@@H]1O[C@H](C[N+](C)(C)C)C[C@H]1O,inhibition,[9],3.38% (inactive)
CC(N)c1cccc(Cl)c1Cl (centres undefined),inhibition,[9],-4.86% (inactive)
C[C@]12N[C@H](Cc3ccccc31)c1ccccc12,inhibition,[9],-0.308% (inactive)
C=CCN1CCC2(C)c3cc(O)ccc3CC1C2C (centres undefined),inhibition,[9],0.366% (inactive)
CC(C)(C)c1cc(C=C(C#N)C#N)cc(C(C)(C)C)c1O,inhibition,[9],1.13% (inactive)
NC(N)=NOCC[C@H](N)C(=O)O,inhibition,[9],-0.094% (inactive)
NC(=O)COc1c(F)cc(SCCNS(=O)(=O)c2ccccc2)cc1F,inhibition,[9],4.45% (inactive)
CCCN1CCC[C@@H](c2cccc(O)c2)C1,inhibition,[9],0.338% (inactive)
Oc1ccc2c3c1O[C@H]1c4oc5ccccc5c4C[C@@]4(O)C(C2)N(CC2CC2)CCC314 (some centres undefined),inhibition,[9],3.38% (inactive)
C[C@]12CC[C@@H](O)CC1CC[C@@H]1[C@@H]2CC[C@]2(C)C(=O)CC[C@@H]12 (some centres undefined),inhibition,[9],0.791% (inactive)
CCCCCCCCC(=O)NCc1ccc(O)c(OC)c1,inhibition,[9],12.3% (inactive)
NCC(O)c1cc(O)c(O)cc1F (centres undefined),inhibition,[9],1.21% (inactive)
CN1C[C@@H](CS(=O)(=O)N(C)C)C[C@@H]2c3cccc4c3c(cn4C)C[C@H]21,inhibition,[9],4.5% (inactive)
N#CC(C#N)=Cc1ccc(O)c(O)c1,inhibition,[9],1.54% (inactive)
